Assay outcomes as filed in PubChem.
Only a selection was taken, and hits are over-represented in it overall.
BL2 CD40 inh = CD40 pathway inhibition in BL2 cells; BL2 NF-kB luciferase reporter, CD40L-induced, 4 h; inhibition, % at 10 µM; actives 0.94% (n = 83,000); AID 1053188;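 active = mean inhibition of at least 50% with a set share of replicates also reaching that level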;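 also: 0% = neutral control wells and 100% = IKK inhibitor VII at 50 µM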
* = called active by the depositor; + = active, no number; [ ] = dose if it differs, or a comment.

SMILES	BL2 CD40 inh
C(=C\c1ccc2ccccc2n1)/c1ccccc1	28
C[C@@H]1CN([C@H](C)CO)C(=O)c2c(c3ccccc3n2C)-c2ccccc2CO[C@H]1CN(C)Cc1ccccc1C(F)(F)F	45[25 µM]
C[C@@H]1CCCCO[C@@H](CN(C)C(=O)Nc2ccccc2)[C@@H](C)CN([C@H](C)CO)C(=O)c2cc(NC(=O)Nc3ccc4c(c3)OCO4)ccc2O1	-6
O=C(C[C@@H]1C[C@@H]2c3cc(NC(=O)NC4CCCCC4)ccc3O[C@@H]2[C@H](CO)O1)NC1CCCC1	-1
O=C(Nc1ccccc1Cl)N1[C@@H]2CNC[C@H]1C2c1ccc(-c2ccccc2)cc1 (stereo not given in full)	4
Cn1ccc2cc3c(cc21)CCN3C(=O)Nc1cccnc1	+[25 µM]
COc1cccc(CN2C[C@@H]3N[C@H](C2)C3c2ccc(-c3ccncc3)cc2)c1 (stereo not given in full)	2[25 µM]
C/C(=N/NC(=O)c1ccccn1)c1ccco1	18
O=C(/C=C/c1ccccc1)c1ccccc1	-42
CC(=O)c1cnc(-c2ccccc2Cl)s1	1
CC(C)NC(=O)N(C)C[C@@H]1Oc2ccc(N)cc2CC(=O)N(C)C[C@H]1C	1
CN1CCN(C(=O)C[C@@H]2CC[C@@H]3[C@H](COC[C@H](O)CN3C(=O)Nc3ccc4c(c3)OCO4)O2)CC1	-37[25 µM]
CCCC#Cc1ccc([C@@H]2[C@H](C#N)N(C(=O)CN3CCOCC3)[C@H]2CO)cc1	-9[25 µM]
O=C(CCC(=O)CCN1CCCCC1)CCN1CCCCC1	77*
O=C(CN1CCOCC1)N[C@@H]1CC[C@H](CCn2cc(C3CC3)nn2)O[C@H]1CO	-4[25 µM]
CN(C)C(=O)c1cccc(-c2ccc([C@H]3[C@@H](C#N)N(C(=O)C4CCCC4)[C@H]3CO)cc2)c1	14
CN1C(=O)c2cc(NS(=O)(=O)c3ccccc3F)ccc2OC[C@@H]2O[C@H](CC(=O)NC3Cc4ccccc4C3)CC[C@H]21	8[25 µM]
O=C1c2sc3nc4ccccc4n3c2C(=O)N1c1ccccc1Cl	52*
Nc1ncnc(Nc2ccccn2)c1[N+](=O)[O-]	8
CC12CN3CC(C)(CN(C1)C3c1ccc([N+](=O)[O-])o1)C2 (stereo not given)	-5
O=C(NCc1cccc(F)c1)[C@@H]1[C@@H](CO)[C@@H]2Cn3c(ccc(-c4ccncc4)c3=O)[C@H]1N2CC1CC1	1[25 µM]
C[C@H]1CN([C@@H](C)CO)C(=O)CCCn2nncc2CO[C@@H]1CN(C)C(=O)Nc1cccc(F)c1	-9[25 µM]
N#C[C@H]1[C@H](c2ccccc2-c2ccc(F)cc2)[C@H](CO)N1c1ncc(-c2ccccc2)s1	-28[25 µM]
Cc1cccc(S(=O)(=O)N2C[C@@H]3[C@H](c4ccccc42)[C@@H](CO)N3C(=O)CC2CC2)c1	22[25 µM]
CO[C@H](CN(C)Cc1ccc2c(c1)OCO2)[C@@H](C)CN(C(=O)Nc1ccc(F)cc1)[C@@H](C)CO	-7[25 µM]
SMILES	BL2 CD40 inh
COc1ccc(S(=O)(=O)Nc2ccc3c(c2)C(=O)N([C@H](C)CO)C[C@H](C)[C@@H](CN(C)Cc2ccc(C(F)(F)F)cc2)OCCCC[C@@H](C)O3)cc1	53*[25 µM]
COc1ccccc1-c1ccc([C@H]2[C@@H](C#N)N(C(=O)C3CCOCC3)[C@H]2CO)cc1	-26[25 µM]
CO[C@H]1CC[C@H]2CCOc3c(C#N)cccc3C(=O)N(C)C[C@@H](OC)[C@H](C)C(=O)N(C)C[C@H]1O2	-2[25 µM]
O=C(Nc1ccc(F)cc1)N1CC(=O)N2[C@H](CO)[C@H](c3ccc(C#Cc4cccnc4)cc3)[C@@H]2C1	12[25 µM]
O=C(Nc1ccc(C(F)(F)F)cc1)Nc1ccc2c(c1)[C@H]1C[C@H](CC(=O)N3CCc4ccccc4C3)O[C@@H](CO)[C@H]1O2	6[25 µM]
COC(=O)Nc1ccc(NC(C)=O)cc1	3
COc1cc2c(cc1OC)CN(CC(=O)NC(=O)NC(C)(C)C)CC2	0
C[C@H]1CN([C@@H](C)CO)C(=O)CCCn2cc(nn2)CO[C@H]1CN(C)Cc1ccncc1	0
Cc1ccccc1NC(=O)c1nc(S(C)(=O)=O)ncc1Cl	104*
O=C(Nc1nnc(C2CC2)s1)c1cc2ccccc2o1	-60
C[C@@H]1CN([C@H](C)CO)C(=O)c2ccccc2-c2ccccc2CO[C@@H]1CN(C)C(=O)CCC(F)(F)F	-16[25 µM]
CC(=O)Nc1ccc2c(c1)CC(=O)N(C)C[C@H](C)[C@H](CN(C)C(C)=O)O2	1
Cc1cccc(-n2nnnc2SCC(=O)NC2CCCC2)c1	5
Cc1ccc(C(=O)NCCN(C)C)cc1C	12
C[C@@H]1CN([C@H](C)CO)C(=O)c2c(c3ccccc3n2C)-c2ccccc2CO[C@@H]1CN(C)S(=O)(=O)c1ccccc1	8
COCC(=O)N1[C@H](C#N)[C@H](c2ccccc2-c2cccc(C)c2)[C@H]1CO	-5[25 µM]
O=[N+]([O-])c1ccc(C=CC=Cc2ccccc2)cc1	3
Nc1ccc2nc(Cc3ccccc3)[nH]c2c1	1
Cc1ccc2c(=O)c3ccccc3n(CCCN)c2c1C	79*[25 µM]
CC(C)[C@@H]1C(=O)N[C@@H](c2ccc3c(c2)OCO3)CC=CC[C@@H](C)Oc2ccccc2C(=O)N1C (mixture of isomers)	0
O=C1/C(=C/c2ccccc2)CN(C(=O)CCN2CCOCC2)C/C1=C\c1ccccc1	93*
O=C1N[C@H](c2ccccc2)COCc2cn(nn2)CC[C@@H](Cc2ccc(C(F)(F)F)cc2)C(=O)N[C@H](c2ccccc2)COCc2cn(nn2)CC[C@H]1Cc1ccc(C(F)(F)F)cc1	-1
CCCCCCCN1N=C(C)C(C(=O)c2ccccc2)C1=O (stereo not given)	11
CCc1nc(N)c(C#N)c(-c2cccc3ccccc23)c1C	4
C[C@@H]1CCCCO[C@@H](CN(C)Cc2ccc(Cl)c(Cl)c2)[C@H](C)CN([C@@H](C)CO)C(=O)c2cc(NS(=O)(=O)c3cccs3)ccc2O1	39[25 µM]
SMILES	BL2 CD40 inh
COc1cccc(-c2ccc([C@H]3[C@@H](CO)N(C(=O)Cc4ccncc4)[C@H]3C#N)cc2)c1	0[25 µM]
O=C1c2ccccc2-c2nc3ccccc3nc21	-118
O=C(Cc1ccccc1)N1CC[C@@H]2[C@H]1c1cc(-c3cccc(F)c3)ccc1N[C@@H]2CO	70*[25 µM]
Cc1cccc(S(=O)(=O)N2[C@@H]3CNC[C@H]2C3c2ccc(-c3ccccc3C)cc2)c1 (stereo not given in full)	-5
CC(C)Cc1nnc(NC(=O)c2cc3c(s2)CCC3)s1	-36
CCCC(=O)Nc1nc2ccc(OC)cc2s1	-59
Cc1ccc2oc(-c3cccc(NC(=O)C4CCCO4)c3)nc2c1 (stereo not given)	-27
O=C(C[C@@H]1CC[C@H]2[C@@H](COC[C@H](O)CN2Cc2cc(F)ccc2F)O1)NCc1ccc(Oc2ccccc2)cc1	36[25 µM]
COc1ccc(NC(=O)N(C)C[C@@H]2OCc3ccccc3-c3c(n(C)c4ccccc34)C(=O)N([C@@H](C)CO)C[C@@H]2C)c(OC)c1	1[25 µM]
O=C(c1ccccc1)c1ccc(C(=O)N2CCCC(C(F)(F)F)C2)cc1 (stereo not given)	-2
Cc1ccc(-c2ccc([C@H]3[C@H](CO)N4CCCCN(C(=O)Nc5cccc(F)c5)C[C@@H]34)cc2)cc1	23
COCCCNc1ccn2nc(-c3ccccc3)cc2n1	60*
O=C(C[C@@H]1CC[C@@H]2[C@H](COC[C@H](O)CN2Cc2cc(F)ccc2F)O1)NCc1ccc(Oc2ccccc2)cc1	63*[25 µM]
CN1C(=O)c2ccccc2C(O)c2ccccc21 (stereo not given)	15
O=C(NC[C@@H]1[C@H](c2ccccc2)[C@H](CO)N1CC1CCCC1)c1ccncc1	4[25 µM]
C[C@@H]1CN([C@@H](C)CO)C(=O)c2cccc(NS(=O)(=O)c3ccc(Cl)cc3)c2O[C@@H]1CN(C)Cc1ccc(C(=O)Nc2ccccc2N)cc1	+[25 µM]
O=C(CCS(=O)(=O)c1ccccc1)N(CCCN1CCOCC1)c1nc2ccc(F)cc2s1	72*
